Active and inactive are the calls of the source.
Key:
[1] = test system: Human papillomavirus type 1a protein E7 (residues 44-93); assay: HPV1a E7 fragment binders on microarrays, primary screen, biochemical, small-molecule microarray, residues 44-93, 635 nm fluorescence (AID 1108); details: small-molecule microarray binding, fluorescence 635 nm; higher = more signal;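 further: E7 fragment applied at 1 µg/mL in TBST for 1 h at 4 C; score combines spot fluorescence with its signal to noise ratio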
[2] = modulators of HCV replicon luciferase signal, primary screen, HCV replication inhibitor project, Huh7 cells, luciferase reporter (AID 1109); details: 48 h, higher = more signal;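 further: huh7 hepatoma cells harbouring a luciferase neomycin HCV replicon reporter; luciferase luminescence as measure of HCV replicon replication; test concentration not given here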
[3] = biological target: Left-right determination factor 2 (Homo sapiens) (UniProt O00292); assay: LEFTY2 binders on small-molecule microarrays, primary screen, biochemical, small-molecule microarray, 635 nm fluorescence scan (AID 1110); details: LEFTY2 binding, higher = more signal
Left-right determination factor 2 (Homo sapiens), sequence (O00292 whole entry, looked up): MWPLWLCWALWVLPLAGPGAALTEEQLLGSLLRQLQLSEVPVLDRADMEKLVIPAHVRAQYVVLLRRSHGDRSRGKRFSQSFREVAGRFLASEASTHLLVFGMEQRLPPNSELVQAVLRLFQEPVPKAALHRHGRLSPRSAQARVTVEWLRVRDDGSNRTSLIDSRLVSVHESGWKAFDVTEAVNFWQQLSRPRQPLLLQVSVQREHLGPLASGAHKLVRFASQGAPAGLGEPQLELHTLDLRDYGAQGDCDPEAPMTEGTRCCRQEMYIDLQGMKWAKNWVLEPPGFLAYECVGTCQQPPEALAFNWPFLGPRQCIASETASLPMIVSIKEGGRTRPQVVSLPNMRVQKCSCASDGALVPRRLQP

[4] = biological target: Calmodulin-1 (Homo sapiens) (UniProt P0DP23); assay: CALM1 binders on microarrays, EGTA buffer, profiling panel, biochemical, small-molecule microarray, Cy5-labelled CALM1 (AID 1111); details: Cy5-CALM1 binding fluorescence, higher = more signal;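 further: labelled calmodulin applied in Tris saline Tween buffer holding calcium plus EGTA and DTT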
[5] = biological target: Calmodulin-1 (Homo sapiens) (UniProt P0DP23); assay: calcium-bound CALM1 binders on microarrays, profiling panel, artefact control for SMM control-protein annotation, biochemical, small-molecule microarray, Cy5-labelled CALM1, plus calcium (AID 1112); details: Cy5-CALM1 binding fluorescence, higher = more signal;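 further: score merges spot fluorescence with signal to noise from triplicate slides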
[6] = small-molecule microarray binders of probe aWnt5a, primary screen, biochemical, biotinylated probe, 635/667 nm fluorescence (AID 1113); details: higher = more signal;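 further: score merges 667 nm fluorescence intensity with signal-to-noise per printed feature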
[7] = small-molecule microarray binders of probe aShh, primary screen, biochemical, biotinylated probe, 635/667 nm fluorescence (AID 1114); details: higher = more signal;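 further: probe is biotin-labelled aShh protein from a stem cell growth factor screen; measures binding of labelled protein to compounds printed on the slide; score merges feature fluorescence at 667 nm with signal-to-noise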
[8] = small-molecule microarray binders of probe aNog, primary screen, biochemical, biotinylated probe, 635/667 nm fluorescence (AID 1115); details: higher = more signal;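 further: probe is biotinylated aNog protein used at 0.15 µg/mL for 1 h at 4 C; z-score combines 667 nm fluorescence of each spot with its signal to noise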
[9] = biological target: Torsin-1A-interacting protein 1 (Homo sapiens) (UniProt Q5JTV8); assay: LAP1 binders from COS7 cell lysate, primary screen, small-molecule microarray, 635/667 nm fluorescence (AID 1116); details: COS7-hLAP1 lysate binding, 635 nm fluorescence, higher = more signal
Torsin-1A-interacting protein 1 (Homo sapiens), sequence (Q5JTV8 whole entry, looked up): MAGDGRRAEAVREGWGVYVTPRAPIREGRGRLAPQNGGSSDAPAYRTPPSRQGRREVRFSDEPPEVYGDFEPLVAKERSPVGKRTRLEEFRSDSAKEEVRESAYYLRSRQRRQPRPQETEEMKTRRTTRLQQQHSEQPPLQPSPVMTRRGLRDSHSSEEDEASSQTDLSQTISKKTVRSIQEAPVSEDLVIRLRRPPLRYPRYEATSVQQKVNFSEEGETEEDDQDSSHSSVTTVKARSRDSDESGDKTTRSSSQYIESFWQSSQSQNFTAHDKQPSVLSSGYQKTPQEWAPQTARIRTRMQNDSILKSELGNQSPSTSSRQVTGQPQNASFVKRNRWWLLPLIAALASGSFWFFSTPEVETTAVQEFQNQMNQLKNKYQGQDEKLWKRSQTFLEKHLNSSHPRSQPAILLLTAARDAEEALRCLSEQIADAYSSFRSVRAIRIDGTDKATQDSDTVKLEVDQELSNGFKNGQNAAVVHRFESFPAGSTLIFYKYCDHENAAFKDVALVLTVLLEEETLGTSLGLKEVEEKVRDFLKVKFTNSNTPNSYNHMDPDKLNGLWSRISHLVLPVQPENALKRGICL

[10] = biological target: Alpha-bungarotoxin (Bungarus multicinctus) (UniProt P60615); assay: alpha-bungarotoxin binders on microarray, profiling panel, artefact control for SMM control protein annotation, biochemical, small-molecule microarray, Alexa647 label, 635/667 nm fluorescence (AID 1117); details: alpha-BTX-A647 binding fluorescence, higher = more signal
Alpha-bungarotoxin (Bungarus multicinctus), sequence (P60615 whole entry, looked up): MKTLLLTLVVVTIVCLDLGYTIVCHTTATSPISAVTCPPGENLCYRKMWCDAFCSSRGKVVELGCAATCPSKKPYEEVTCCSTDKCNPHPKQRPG

Albumin (Bos taurus) = Albumin (Bos taurus) (UniProt P02769); assay: bovine serum albumin binders on microarray, profiling panel, artefact control for SMM control protein annotation, biochemical, small-molecule microarray, Alexa647 label, 635/667 nm fluorescence (AID 1118); details: BSA-A647 binding, fluorescence 635 nm, higher = more signal;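 further: score merges 667 nm emission intensity and signal-to-noise per printed compound spot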
Albumin (Bos taurus), sequence (P02769 whole entry, looked up): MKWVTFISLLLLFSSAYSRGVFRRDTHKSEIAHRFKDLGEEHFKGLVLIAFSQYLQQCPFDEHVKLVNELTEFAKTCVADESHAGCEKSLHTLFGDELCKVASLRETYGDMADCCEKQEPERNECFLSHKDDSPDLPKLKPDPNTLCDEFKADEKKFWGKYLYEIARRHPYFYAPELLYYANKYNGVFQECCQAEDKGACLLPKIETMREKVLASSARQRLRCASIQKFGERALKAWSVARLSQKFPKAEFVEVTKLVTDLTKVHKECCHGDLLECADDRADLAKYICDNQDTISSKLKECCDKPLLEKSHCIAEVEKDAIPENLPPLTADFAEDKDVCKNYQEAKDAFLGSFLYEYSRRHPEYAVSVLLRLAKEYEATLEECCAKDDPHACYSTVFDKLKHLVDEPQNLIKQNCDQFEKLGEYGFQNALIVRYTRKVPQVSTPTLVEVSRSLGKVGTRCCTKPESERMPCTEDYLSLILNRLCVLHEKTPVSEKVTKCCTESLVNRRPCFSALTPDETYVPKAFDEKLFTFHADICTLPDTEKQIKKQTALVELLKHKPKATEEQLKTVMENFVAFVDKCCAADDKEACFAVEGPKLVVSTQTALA

[11] = small-molecule microarray binders of probe aXIP, primary screen, biochemical, NeuroSMM set, 635/667 nm fluorescence (AID 1119); details: higher = more signal, called active from +8 up or from −8 down;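 further: probe is the protein aXip251-270 applied at 1 µg/mL to compound-printed slides; binding of probe to printed compounds measured as 667 nm fluorescence plus signal to noise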
[12] = small-molecule binders of probe aNOTCH3, primary screen, biochemical, small-molecule microarray, 635/667 nm fluorescence (AID 1120); details: higher = more signal;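 further: probe is a biotin-tagged antibody raised against NOTCH3 rather than NOTCH3 protein; score merges spot fluorescence near 667 nm with spot signal to noise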
[13] = small-molecule binders of probe aNOTCH2, primary screen, biochemical, small-molecule microarray, 635/667 nm fluorescence (AID 1121); details: higher = more signal;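 further: score merges feature fluorescence read at 667 nm with its signal to noise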
[14] = biological target: Carbonic anhydrase 2 (Homo sapiens) (UniProt P00918); assay: CAII small-molecule binders, profiling panel, biochemical, small-molecule microarray, Alexa647-labelled CAII (AID 1122); details: CAII-A647 binding fluorescence, higher = more signal
[15] = COS7 lysate on small-molecule microarray, probe aHis, 635 nm (AID 1123); details: COS7 cell lysate, fluorescence, higher = more signal;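 further: z-score combines 667nm fluorescence intensity with signal-to-noise per printed compound spot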
[16] = compound binding in COS7 lysate, probe aLAP1, primary screen, cell lysate, small-molecule microarray (AID 1124); details: probe aLAP1, fluorescence, higher = more signal;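 further: lysate comes from COS7 cells expressing LAP1 and is applied at 0.3 µg/mL; score merges spot fluorescence near 667 nm with signal-to-noise over triplicate slides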
Sam68 (KHDRBS1) = assay: Sam68 small-molecule binders, primary screen, biochemical, small-molecule microarray, 635 nm fluorescence (AID 1125); details: small-molecule microarray binding, higher = more signal;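 further: score merges 667 nm channel intensity with signal to noise over triplicate slides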
[17] = test system: Chordin-like protein 2 (CHRDL2); assay: CHRDL2 small-molecule binders, primary screen, biochemical, small-molecule microarray, 635 nm fluorescence (AID 1126); details: small-molecule microarray binding, fluorescence 635 nm; higher = more signal;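 further: printed compound slides probed with Chrdl2 protein at 4 µg/mL for 1 h at 4 C; score merges 667 nm emission intensity with signal to noise over three replicate slides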
[18] = biological target: Concanavalin-A (Canavalia ensiformis) (UniProt P02866); assay: ConA small-molecule binders, primary screen, artefact control for SMM control protein annotation, biochemical, small-molecule microarray, Alexa647 label, 635 nm (AID 1127); details: ConA-A647 binding fluorescence, higher = more signal;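 further: z combines 667 nm emission intensity with signal-to-noise across three replicate slides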
Concanavalin-A (Canavalia ensiformis), sequence (P02866 whole entry, looked up): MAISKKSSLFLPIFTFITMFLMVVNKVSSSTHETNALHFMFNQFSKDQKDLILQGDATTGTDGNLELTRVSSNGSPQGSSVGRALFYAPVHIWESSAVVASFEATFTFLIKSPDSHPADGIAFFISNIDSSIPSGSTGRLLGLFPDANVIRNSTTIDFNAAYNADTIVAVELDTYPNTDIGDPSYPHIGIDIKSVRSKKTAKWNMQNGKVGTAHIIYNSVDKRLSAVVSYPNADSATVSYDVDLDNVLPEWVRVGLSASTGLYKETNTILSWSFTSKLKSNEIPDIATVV

Compound | composite z-score [1] | z-score [2] | composite z-score [3] | composite z-score [4] | composite z-score [5] | composite z-score [6] | composite z-score [7] | composite z-score [8] | composite z-score [9] | composite z-score [10] | composite z-score (Albumin (Bos taurus)) | composite Z-score [11] | composite z-score [12] | composite z-score [13] | composite z-score [14] | composite z-score [15] | composite z-score [16] | composite z-score (Sam68 (KHDRBS1)) | composite z-score [17] | composite z-score [18]
COC(=O)C1=CCC(c2cccc(Cl)c2)O1 (stereo not given) | 0.387 | -2.31 | 0.106 | 0.0588 | -0.23 | -0.0286 | -0.291 | 0.287 | 0.0692 | 0.648 | 0.431 | 0.0018 (inactive) | -0.112 | -0.0907 | 0.483 | -0.21 | -0.201 | 0.137 | -0.667 | 0.247
C[C@@H]1C=CCC(=O)OC[C@H](C)C(=O)N2CCC[C@H]2C(=O)OC1 | 0.685 | -1.06 | 0.851 | -0.725 | -1.26 | -0.22 | 0.0188 | 0.0419 | 0.96 | -0.285 | -0.12 | 0.608 (inactive) | -0.143 | -0.0338 | -0.0527 | -0.0199 | 0.0742 | 1.14 | 1.58 | 0.182
CCCC[C@@H](O)C1=C(C)C[C@H]2C(=O)N(Cc3ccccc3)C(=O)[C@H]2[C@H]1CO | -0.101 | 0.156 | 0.521 | -0.349 | -0.611 | -0.0478 | -0.0553 | -0.158 | 0.503 | -0.227 | 0.0852 | -0.041 (inactive) | -0.0175 | -0.133 | -0.215 | -0.377 | 0.0292 | 0.241 | 0.538 | 0.321
COC(=O)[C@@H]1N=C(c2ccc(OCCCO)cc2)O[C@@H]1c1ccccc1N=[N+]=[N-] | 0.515 | -1.66 | -0.187 | 1.54 | 1.04 | -0.0445 | 0.214 | 0.619 | 1.27 | 1.42 | 0.731 | -0.384 (inactive) | 0.149 | -0.0534 | 0.666 | 1.92 | 0.35 | 1.05 | -0.456 | 0.928
C[C@@H]1CC[C@H]2C(=O)O[C@H](COc3ccc(C(C)(C)C)cc3)CN2[C@H]1c1ccc(Br)cc1 | -0.387 | 0.0366 | 0.113 | -0.11 | 0.347 | 0.721 | -0.415 | -0.514 | -0.15 | 0.323 | 0.673 | 0.458 (inactive) | -0.0716 | 0.0776 | -0.113 | -0.231 | 0.157 | -0.734 | 0.0828 | -0.212
CC[C@@H](c1ccccc1)n1c(=O)n2n(c1=O)[C@H]1[C@H](O)[C@@H]3O[C@@H]3C(=NOCC=C(C)CCC=C(C)C)[C@H]1CC2 | 1.21 | -3.62 | 0.827 | -0.0812 | -0.834 | -0.001 | -0.0866 | -0.136 | 0.215 | 0.0806 | -0.258 | -0.183 (inactive) | 0.192 | -0.084 | 0.406 | 0.689 | -0.194 | 1.29 | 0.552 | 0.548
C=CC[C@@H]1C=C[C@H](ON=C2c3cc(OC)ccc3O[C@H](c3cccc(OC)c3)[C@H]2O)[C@@H](CO)O1 | -0.208 | -0.892 | 0.194 | -0.569 | -0.319 | -0.175 | -0.288 | 0.151 | -0.103 | 1.42 | 0.764 | 0.196 (inactive) | -0.253 | -0.0956 | 0.427 | 0.425 | 0.266 | -0.194 | 0.105 | -0.302
CO[C@@H]1COC(=O)CCC[C@@H](C)[C@H](OC)COC(=O)CCC[C@H]1C | -0.341 | -1.38 | 0.862 | -0.454 | -0.966 | -0.0445 | -0.206 | -0.303 | 0.665 | -0.12 | -0.27 | 0.231 (inactive) | -0.0967 | -0.0907 | -0.277 | -0.307 | -0.0693 | -0.12 | 0.777 | -0.302
O=C(CS)NCCCCCNC(=O)[C@H]1C[C@H]2C(=O)N3CCC[C@H]3C(=O)N2[C@H]1c1cccc(OCCO)c1 | 0.435 | 0.235 | 0.691 | -0.8 | -1 | 0.128 | -0.138 | -0.347 | 1.22 | 1.55 | -1.4 | 0.62 (inactive) | 0.121 | -0.101 | 0.46 | 2.45 | 0.729 | 1.34 | 1.4 | 1.2
C[N+](C)(C)CCCCCCNC(=O)[C@@H]1C[C@@H]2C(=O)N3CCC[C@H]3C(=O)N2[C@@H]1c1cccc(OCCO)c1 | 1.34 | 1.41 | 0.385 | 0.233 | -1.07 | -0.197 | 0.905 | -0.238 | -0.24 | -0.0576 | -0.45 | 0.372 (inactive) | -0.182 | -0.205 | 0.581 | 1.56 | 0.338 | 0.927 | 0.954 | 0.743
CC(CCN1CCc2nc(-c3ccccc3)c(-c3ccccc3)cc2C1)=NOC[C@@H](C)[C@H](OCc1ccccc1)C(C)C | -1.08 | -1.77 | -0.323 | -0.607 | 0.343 | -0.134 | -0.304 | -0.278 | -0.424 | 1.14 | 0.474 | -0.193 (inactive) | 0.0375 | -0.177 | -0.0642 | 0.271 | -0.2 | -1.19 | -1.11 | -0.198
